# Glioma ERSR ind – inducers of ER stress response in human glioma cells. Potency, µM, without a hit: at the top dose activation, usual class: activators. U87-MG GRP78 promoter luciferase reporter, 16 h. 0.02% of 420,000 active; also: potency is read from the fitted curve at half-maximal effect; series mostly up to about 76 µM; % of control where 0% means no effect; nearly all actives have a fitted effect of over 35% in size
#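 Stably transfected U87-MG human glioma cells carrying a GRP78-based luminescent sensor were seeded at 1000 cells/well, pin-dosed with compounds and incubated 16 h. Luciferase reagent was then added, and end-point luminescence was read after 10 min at room temperature.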
# PTHR1 ag – agonists of human PTHR1 parathyroid hormone receptor | Potency, µM (top dose mostly 115 µM), inactives show at the highest dose activation, most hits filed as activators | Q03431 | 0.075% of 410,000 active | HEK293 GP2 PTHR1 cells, GloSensor cAMP luminescence, 1 h; also: potency is read from the fitted curve at half-maximal effect; nearly all actives have a fitted effect of over 55% in size
#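 HEK-293-derived GP2 cells expressing PTHR1 and a GloSensor cAMP reporter, 3,000/well, plated overnight, given luciferin plus IBMX (each 0.5 mM as added) for 1 h at 37 °C, then compound for 1 h at 37 °C. Luminescence was read after 15 min at room temperature.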
# hERG WT inh – inhibitors of human wildtype KCNH2 potassium channel | Q12809 | U2OS, BacMam KCNH2, thallium flux FluxOr; hits give low values | AID 720551 | activity change, % at 1.84 µM | 0.37% of 340,000 active;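 active = maximum activity change below -70%; inconclusive = maximum activity change between -70% and -50%; inactive = maximum activity change above -50%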; also: % is scaled to controls: 0 for no effect and ±100 for the full control effect
#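 U2OS cells transduced with wild-type KCNH2 virus are loaded with FluxOr dye for 45 min, and thallium flux is measured in kinetic reads before and after stimulation buffer. Rate constants are normalized to DMSO controls.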
# RXFP1 agonist – RXFP1 (human) receptor agonism. Q9HBX9. HEK293T-RXFP1 cAMP TR-FRET, 30 min; response scale: percent of porcine relaxin response, buffer zero. Potency, µM (series often up to 57.5 µM), for inactives: top-dose activation, usual class: activators. 0.3% of 370,000 active; also: potency is read from the fitted curve at half-maximal effect; % is scaled to controls: 0 for no effect and ±100 for the full control effect; nearly all actives have a fitted effect of over 60% in size
#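 HEK293T cells stably expressing RXFP1 were pretreated with the PDE4 inhibitor Ro 20174, exposed to compounds for 30 min at 37C, lysed, and cAMP was read by TR-FRET. Data normalized to buffer (basal) and 29 nM porcine relaxin (100%).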
# RXFP1 antag – antagonists of human relaxin receptor RXFP1; Q9HBX9; HEK293-RXFP1, relaxin-stimulated cAMP HTRF, 30 min; hits give low values; activity change, negative = inhibition, % at 57.5 µM; 0.59% of 350,000 active; AID 1259400;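 active = activity change of -60% or lower, but not beyond a set lower limit; inconclusive = change between -60% and -40%, or beyond the set limit; inactive = change above -40%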; also: % is scaled to controls: 0 for no effect and ±100 for the full control effect
# KCNH2 3.1 block – inhibitors of human KCNH2 3.1 potassium channel isoform; U2OS KCNH2 3.1, thallium flux FluxOr; hits give low values; activity change, % (tested at about 1.8 µM); 0.95% of 340,000 active;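 active = maximum activity change below -70%; inconclusive = maximum activity change from -70% to -50%; inactive = maximum activity change above -50%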;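 also: thallium influx rate constant from kinetic fluorescence after stimulation buffer; % is scaled to controls: 0 for no effect and ±100 for the full control effect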
#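 Measured as rate of thallium-driven FluxOr signal in transduced U2OS cells carrying the 3.1 channel, read kinetically for 2 min upon stimulation; values are rate constants scaled to DMSO control wells.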
# The depositor's hits bear a star; i = inactive; ? = inconclusive; · = no result given; [ ] = remark or other dose. The list is not random: actives were taken first. Their share in the collection is about 1.4%. Unless noted, calls follow the shape of the dose curve; as a rule, active = well fitted curve in the direction sought with a large enough effect; inconclusive = small, poorly fitted or top-dose-only effect, or another doubt; inactive = no such curve, though single readings can be large; an effect the other way counts as inactive or inconclusive.
SMILES,Glioma ERSR ind,PTHR1 ag,hERG WT inh,RXFP1 agonist,RXFP1 antag,KCNH2 3.1 block
Fc1ccc(-c2csc3ncnc(N4CCN(c5ccccc5)CC4)c23)cc1,-4%,-10%,3,-1%,-65*,10
CN1CC(=O)N(CC(=O)N2N=C(c3ccc(Cl)cc3)CC2c2ccco2)C1=O (stereo unspecified),-2%,i,-24,0%,-9,-1
COCCn1c(=S)[nH]c2sc3c(c2c1=O)CCC(C)C3 (stereo unspecified),3%,i,-11,?,-25,16
CCOC(=O)C1(CCc2ccccc2)CCN(Cc2cnc(N(C)C)s2)CC1,1%,-25%,-86*,7%,-7,-112*
Cn1c(=O)c2sccc2n2c(CCCC(=O)NCc3ccco3)nnc12,-2%,i,-11,14µM*,5,-8
COc1ccc(-c2nc3ccccn3c2NCc2ccc3c(c2)OCO3)cc1,0%,-18%,7,5%,6,-23
COc1cccc(CC(=O)Nc2ccc3c(c2)CCC3)c1,-3%,-13%,1,-2%,-6,14
COc1cc(C(=O)Oc2ccc3c(c2)OCC3=O)cc(OC)c1OC,?,-1%[57.5 µM],-9,-1%,-7,-5
C[C@@H](NC(=O)c1[nH]cnc1C(=O)Nc1cccc(Cl)c1)c1ccccc1,-3%,i,0,-1%,·,9
COc1ccc(-n2c(SCC(=O)Nc3ccc(Br)cc3)nc(O)cc2=O)cc1,-2%,-27%,2,0%,-66*,3
Nc1nc2ncccc2cc1C(=O)NCCc1cccs1,·,-62%,·,·,·,·
CCOC(=O)C1=C(C)NC(=O)NC1c1ccc(Br)o1 (stereo unspecified),-2%,i,-3,-1%,-4,-4
Cc1csc2c(N3CCN(C(=O)Nc4ccc(OC(F)(F)F)cc4)CC3)ncnc12,-2%,-43%,5,1%,-19,-92*
COc1ccc(S(=O)(=O)NCC(=O)N(CC(=O)NCC2CCCO2)c2c(C)cccc2C)cc1 (stereo unspecified),-4%,i,2,1%,-4,-74*
O=C(CC12CC3CC(CC(C3)C1)C2)NC(=S)Nc1ccc(CN2CCOCC2)cc1,-6%,-8%,0,0%,-1,-77*
CCOc1ccc(/C=N/n2c(SC)nnc(C(C)(C)C)c2=O)cc1,-3%,-5%,-80*,0%,-19,-3
O=C(CN1C(=O)C2CC=CCC2C1=O)Nc1ccccc1N1CCCC1 (stereo unspecified),-1%,i,-1,0%,-15,0
Cc1ccc(C(=O)N2CCc3cc(CNC(=O)c4ccnn4C)ccc32)cc1,-1%,-28%,·,0%,5,·
COc1ccc(CNc2nc(-c3cccnc3)nn2S(C)(=O)=O)cc1,-4%,i,2,1%,7,-76*
Cc1ccc(C)c(N2CCN(C(=S)Nc3ccc4nc(N5CCN(C)CC5)cc(C)c4c3)CC2)c1,-14%,i,-115*,16%,-17,-90*
Cc1ccc(-c2noc(C3CCCCC3)n2)cc1,0%,-20%[57.5 µM],3,-3%,-3,-3
CC/C(=N\N=C(/CC)c1ccccc1N)c1ccccc1N,1%,-10%,3,·,-10,-10
COc1ccc(CN2CC(=O)N(c3cc(Cl)ccc3C)C2=S)cc1OC,0%,-28%,23,1%,-1,-4
CCOC(=O)c1c(NC(=S)N2CCCCC2)sc2c1CCN(C(=O)OCC)C2,-9%,-25%,-2,7%,-16,-1
CCCNC(=S)Nc1ccc2nc(-c3ccccn3)c(-c3ccccn3)nc2c1,-3%,i,5,8%,-1,11
SMILES,Glioma ERSR ind,PTHR1 ag,hERG WT inh,RXFP1 agonist,RXFP1 antag,KCNH2 3.1 block
CC(C)CCC(O)(c1ccccc1)C(CN1CCOCC1)c1ccccc1 (stereo unspecified),5%,-23%,-4,-1%,-80*,-5
CCN1CCN(Cc2c3ccccc3cc3ccccc23)CC1,-3%,20%,11,-1%,-60*,-4
O=C(NC(=S)NCc1ccccc1)c1ccccc1,2%,-3%,-5,3%,-3,·
Cc1ccc(NC(=O)c2nc(S(=O)(=O)Cc3ccccc3)ncc2Cl)cc1,-18%,-24%,0,1%,-85*,-18
COc1ccc(-c2cc(-c3nc4ccccn4c3NCc3ccccc3)ccc2OC)cc1,-12%,-95%,-99*,·,·,-101*
N#C/C(=C\c1ccc([N+](=O)[O-])o1)C(=O)Nc1ccc(F)cc1,2%,-18%,3,-1%,-68*,14
O=[N+]([O-])c1ccccc1/C=C/C=N/n1c(-c2cc(-c3ccccc3)n[nH]2)n[nH]c1=S,-1%,-4%,-1,1%,-69*,-4
Cc1c([N+](=O)[O-])c(C(=O)Nc2ccc3c(c2)OCCO3)nn1C,1%,-9%,6,9%,-2,0
O=C1C(=O)N(CCN2CCOCC2)C(c2ccc(Cl)cc2)/C1=C(/O)c1ccc(S(=O)(=O)N2CCOCC2)cc1 (stereo unspecified),-3%,i,1,0%,10,-9
CC(C)C(C(=O)Nc1ccncc1)c1ccc(Cl)cc1 (stereo unspecified),-1%,i,-6,-1%,0,1
Cc1ccc(Nc2n[nH]c(=S)s2)cc1,-4%,-2%,3,·,-14,-5
Cc1c(C)n(C)c2ccc(C(=O)NCCCN3CCCCC3)cc12,8%,8%,-1,-9%,-7,-8
O=c1[nH]c(CN2CCN(C/C=C/c3ccccc3)CC2)nc2cc(Cl)ccc12,-1%,-14%,-110*,0%,-9,-99*
Cc1cccc(/C=N/n2c(-c3ccncc3)n[nH]c2=S)c1,-3%,i,-3,0%,9,-70*
CN1C2CCC1/C(=C\c1ccccc1F)C(=O)/C2=C/c1ccccc1F,2%,-50%,1,0%,-21,-13
Cc1cccc(-n2ccnc2SCC(=O)Nc2ccc3c(c2)OCO3)c1,-4%,-8%,·,3%,·,·
